This is an account of results in PubChem BioAssay.

Structures are written as SMILES. A number with no mark means an inactive call. Calls of active or inactive are those of the source.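 How the source made its calls: active means inhibition above 50%; inactive means the rest.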

The assay is described as follows: HepG2 cytotoxicity, primary screen, cytotoxicity control for P. falciparum antimalarial project, cell-based, ATP luminescence (AID 2303).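 Further: 0% = DMSO wells and 100% = digitonin-killed cells.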 The conditions noted are these: HepG2 viability, 24-48 h, at 10 µM, stronger effect = higher value.
Regarding `c1cc2nc(CCCCCc3nc4ccc(C5=N[C@@H]6CCCC[C@@H]6N5)cc4[nH]3)[nH]c2cc1C1=N[C@@H]2CCCC[C@@H]2N1`, the inhibition (in general, the change of the read-out against control, counted positive when it falls) was 8%.

With `Oc1ccc(-c2nc(-c3ccc4oc5ccc(-c6[nH]c(-c7ccc(O)cc7)nc6-c6ccccc6)cc5c4c3)c(-c3ccccc3)[nH]2)cc1`, the inhibition is -2%.

Turning to `CC(C)C[C@@H](C(=O)N[C@H](C(=O)Nc1nccs1)C(C)(C)C)[C@H](CCC(F)(F)F)N(O)C=O`, the inhibition was 11%.

Take `COc1ccc(Nc2nc(NN=Cc3cc(Br)ccc3O)nc(Nc3ccc([N+](=O)[O-])cc3)n2)cc1`: the inhibition was 27%.

For the compound `Oc1cccc(-c2nc(-c3ccccc3)c(-c3ccc4oc5ccc(-c6[nH]c(-c7cccc(O)c7)nc6-c6ccccc6)cc5c4c3)[nH]2)c1`, the inhibition is 30%.

With `COc1cc(-c2nc(-c3ccc4c(c3)CCC4=NO)c(-c3ccncc3)[nH]2)ccc1OCCN1CCN(C)CC1`, the inhibition is 53% (active).

For the compound `NC(N)=NN=Cc1c[nH]c2ccc(-c3ccccc3)cc12`, the inhibition is 15%.

Consider `Oc1cccc(-c2nc(-c3cccc(I)c3)c(-c3ccc(-c4nc(-c5cccc(O)c5)[nH]c4-c4cccc(I)c4)cc3)[nH]2)c1`, for which the inhibition was -4%.

As for `C[C@@H]([C@@H](CCCc1ccc(Cl)cc1)C(=O)N[C@H](C(=O)Nc1cccnc1)C(C)(C)C)N(O)C=O`, the inhibition was 7%.

In the case of `CCOc1cc(C=NNc2nc(C)cc(-n3nc(C)cc3C)n2)ccc1O`, the inhibition is 46%.

Consider `Oc1ccc2ccccc2c1C=NNc1nc(Nc2ccccc2)nc(N2CCOCC2)n1`, for which the inhibition was 66% (active).
